Screen size: about 310,000 compounds; about 14,000 (4.5%) showed an effect of 50% or more. Effects have a minus sign here. This excerpt belongs to a sample that is enriched for strong results.
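Note: peak tail current of the secondary pulse compared with the same well before compound.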

In the test the target is human ether-à-go-go-related gene (hERG) potassium channel (human, UniProt Q12809). Briefly: primary screen, population patch clamp on CHO cells stably expressing hERG; higher = less effect of the substance.
Chain of human ether-à-go-go-related gene (hERG) potassium channel (Q12809 whole entry, looked up): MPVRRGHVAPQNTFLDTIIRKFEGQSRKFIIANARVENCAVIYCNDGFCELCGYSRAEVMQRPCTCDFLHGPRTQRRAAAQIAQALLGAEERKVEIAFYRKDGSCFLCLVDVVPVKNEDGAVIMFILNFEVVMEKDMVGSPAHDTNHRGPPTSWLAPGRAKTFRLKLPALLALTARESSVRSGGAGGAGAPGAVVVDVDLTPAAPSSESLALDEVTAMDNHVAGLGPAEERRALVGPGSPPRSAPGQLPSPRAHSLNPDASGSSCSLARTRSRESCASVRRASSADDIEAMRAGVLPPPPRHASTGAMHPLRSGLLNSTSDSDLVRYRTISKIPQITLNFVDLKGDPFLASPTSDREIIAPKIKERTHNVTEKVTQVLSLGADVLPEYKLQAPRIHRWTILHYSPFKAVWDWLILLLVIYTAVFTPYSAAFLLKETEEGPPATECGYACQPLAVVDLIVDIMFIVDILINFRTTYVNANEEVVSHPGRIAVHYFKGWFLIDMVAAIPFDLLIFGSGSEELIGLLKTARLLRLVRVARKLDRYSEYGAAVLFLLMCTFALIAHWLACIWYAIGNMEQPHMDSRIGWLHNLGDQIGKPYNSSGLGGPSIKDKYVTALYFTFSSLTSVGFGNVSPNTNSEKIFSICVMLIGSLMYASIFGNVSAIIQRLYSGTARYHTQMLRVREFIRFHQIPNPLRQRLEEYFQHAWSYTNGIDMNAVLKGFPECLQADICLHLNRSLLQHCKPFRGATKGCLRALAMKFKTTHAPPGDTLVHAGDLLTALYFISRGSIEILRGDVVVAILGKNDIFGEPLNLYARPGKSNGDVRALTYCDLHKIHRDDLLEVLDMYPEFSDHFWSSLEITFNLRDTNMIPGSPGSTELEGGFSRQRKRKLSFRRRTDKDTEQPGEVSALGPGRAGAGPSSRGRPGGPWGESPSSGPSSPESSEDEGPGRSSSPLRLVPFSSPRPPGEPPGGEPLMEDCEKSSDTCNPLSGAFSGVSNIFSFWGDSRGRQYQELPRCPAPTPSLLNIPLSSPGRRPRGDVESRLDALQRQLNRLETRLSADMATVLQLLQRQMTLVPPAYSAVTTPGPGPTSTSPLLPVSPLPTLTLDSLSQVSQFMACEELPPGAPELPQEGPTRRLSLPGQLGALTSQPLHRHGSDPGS
In the case of `COc1cccc(C(=O)N(CN2CCCC2=O)c2cccc(Cl)c2)c1`, the “hERG current change (%, negative = inhibition) at 10uM” value stood at -25.4%.

Take `COc1ccc(S(=O)(=O)N2CCC(O)(c3ccc(Cl)cc3)CC2)cc1`: the “hERG current change (%, negative = inhibition) at 10uM” value is given as 24.2%.

Regarding `Cc1ccc(C(=O)NC(=S)NCCN2CCOCC2)cc1`, the “hERG current change (%, negative = inhibition) at 10uM” value is recorded as 23.3%.

`CC(=O)Nc1ccc(NC(=O)COC(=O)Cc2c[nH]c3ccccc23)cc1`: the “hERG current change (%, negative = inhibition) at 10uM” value is 10.2%.

Consider `Cc1cc(Nc2cccc(Cl)c2)c2ccccc2n1`, for which the “hERG current change (%, negative = inhibition) at 10uM” value is -68.8%.

Regarding `C=CCn1c(SCC(=O)CC(=O)OCC)nc2cc(C(=O)N3CCC(C(N)=O)CC3)ccc2c1=O`, the “hERG current change (%, negative = inhibition) at 10uM” value is on record as 13.7%.

With `COc1ccccc1NC(=O)c1cc(-c2ccc(C)o2)nc2ccccc12`, the “hERG current change (%, negative = inhibition) at 10uM” value was -60.7%.

Consider `Cc1cc(NC(=O)CSc2ccc3nnc(-c4ccccn4)n3n2)no1`, for which the “hERG current change (%, negative = inhibition) at 10uM” value is -6.72%.

Regarding `Cl.O.O=c1c2ccccc2nc2n1CC/C2=C/N1CCN(c2cccc(C(F)(F)F)c2)CC1`, the “hERG current change (%, negative = inhibition) at 10uM” value was -28%.

`Oc1ccc(/C(Cc2ccccn2)=N\Nc2ccccc2)c(O)c1`: the “hERG current change (%, negative = inhibition) at 10uM” value was 8.76%.

For `CCCCSc1nnc(CCC)n1N`, the “hERG current change (%, negative = inhibition) at 10uM” value is on record as -2.49%.

Consider `COc1ccc(/C=C/C(=O)c2cccc(-n3cnnn3)c2)cc1O`, for which the “hERG current change (%, negative = inhibition) at 10uM” value came to 13.5%.

Take `COc1ccc2c(C)c(C)c(=O)oc2c1OC`: the “hERG current change (%, negative = inhibition) at 10uM” value is 3.4%.

On to `COc1cc(CNc2ccc(N3CCOCC3)c(C(=O)O)c2)ccc1OCC(N)=O`, for which the “hERG current change (%, negative = inhibition) at 10uM” value is on record as -6.95%.

`CC(=O)Nc1ccc(S(=O)(=O)N2CCC3(CC2)CC(=O)c2ccccc2O3)cc1`: the “hERG current change (%, negative = inhibition) at 10uM” value amounted to -36.6%.

Take `Cc1cccc(-n2c(C)cc(C(=S)N3CCOCC3)c2C)c1C`: the “hERG current change (%, negative = inhibition) at 10uM” value is given as -7.9%.

On to `Cc1ccc2nc(/N=C(\N)NC(=O)NC3CCCCC3)nc(C)c2c1`, for which the “hERG current change (%, negative = inhibition) at 10uM” value is on record as -76.4%.

Regarding `O=C(NCCN1CCOCC1)c1cc2sccc2n1Cc1ccc(F)cc1`, the “hERG current change (%, negative = inhibition) at 10uM” value is recorded as -47%.

`COCCn1cnc2c1c(=O)n(CC(=O)OCC(=O)NCC(F)(F)F)c(=O)n2Cc1ccccc1`: the “hERG current change (%, negative = inhibition) at 10uM” value is given as 4.6%.

For the compound `CCCn1c(C)cc(C(=O)CSc2nc3nc(C)cc(C)n3n2)c1C`, the “hERG current change (%, negative = inhibition) at 10uM” value came to 6.97%.

Regarding `CC(NC(=O)c1ccco1)C(=O)N1CCN(C(c2ccccc2)c2ccccc2)CC1` (centres unmarked), the “hERG current change (%, negative = inhibition) at 10uM” value is on record as -15.7%.

For the compound `Cc1cccc(Cn2c(C(C)O)nc3ccccc32)c1` (centres unmarked), the “hERG current change (%, negative = inhibition) at 10uM” value is on record as 5.37%.

As to `COc1cccc(OCC(O)CN2CCC(C)CC2)c1.Cl` (centres unmarked), the “hERG current change (%, negative = inhibition) at 10uM” value is -12.3%.

Take `COc1ccc(C2C(C(=O)N3CCC4(CC3)OCCO4)CC(=O)N2c2ccc(OC)cc2)cc1` (centres unmarked): the “hERG current change (%, negative = inhibition) at 10uM” value is given as -6.88%.

`O=C(COC(=O)c1cc([N+](=O)[O-])ccc1N1CCOCC1)Nc1ccc(Cl)cn1`: the “hERG current change (%, negative = inhibition) at 10uM” value is -61.5%.

As for `O=C(Cn1c(C(=O)NCC2CCCO2)cc2sccc21)c1ccccc1` (centres unmarked), the “hERG current change (%, negative = inhibition) at 10uM” value came out at -3.47%.

In the case of `Cc1ccc(CN2CCN(C/C=C/c3ccc(F)cc3)CC2CCO)o1` (centres unmarked), the “hERG current change (%, negative = inhibition) at 10uM” value is on record as -54.5%.

Regarding `CSc1ncccc1C(=O)Nc1ccc(S(=O)(=O)N2CCCC2)cc1`, the “hERG current change (%, negative = inhibition) at 10uM” value is -16.6%.

In the case of `O=C(Cc1cccs1)N1CCCC(c2nc3c(nnn3Cc3ccc(F)cc3)c(=O)[nH]2)C1` (centres unmarked), the “hERG current change (%, negative = inhibition) at 10uM” value is given as -35.1%.

Consider `CC(C)Cn1c(N)c(C(=O)NCCN2CCOCC2)c2nc3ccccc3nc21`, for which the “hERG current change (%, negative = inhibition) at 10uM” value is given as -72.7%.

For `O=C(CN1CCN(Cc2ccccc2)CC1)N/N=C/C=C/c1ccco1`, the “hERG current change (%, negative = inhibition) at 10uM” value is -47.2%.

Consider `COc1ccccc1N(CC(=O)N1CCCC1)S(=O)(=O)c1ccc(C)cc1`, for which the “hERG current change (%, negative = inhibition) at 10uM” value is 5.18%.

In the case of `Cc1ccc2nc3c(c(Nc4ccc5c(c4)OCCO5)c2c1)CCC3.Cl`, the “hERG current change (%, negative = inhibition) at 10uM” value was -51.7%.

As for `Cc1ccc(CN2CC(C(=O)O)CC2=O)cc1` (centres unmarked), the “hERG current change (%, negative = inhibition) at 10uM” value is reported as 6.55%.

With `O=C(OCC(=O)N1N=C(c2ccc(Cl)cc2)CC1c1ccco1)c1ccco1` (centres unmarked), the “hERG current change (%, negative = inhibition) at 10uM” value is reported as 27.4%.

`Cc1occc1-c1nnc(SCC(=O)NC2CCCC2)n1-c1ccccc1`: the “hERG current change (%, negative = inhibition) at 10uM” value is on record as -74.8%.

In the case of `OC(CN1CCCCC1)Cn1c2ccccc2c2cc(Br)ccc21` (centres unmarked), the “hERG current change (%, negative = inhibition) at 10uM” value was -33.1%.

On to `COc1ccc(N2C(=O)C3C4C=CC(CC4)C3C2=O)c([N+](=O)[O-])c1` (centres unmarked), for which the “hERG current change (%, negative = inhibition) at 10uM” value is -5.27%.

In the case of `O=C(Nc1ccccc1F)C1CCCN(S(=O)(=O)c2ccccc2)C1` (centres unmarked), the “hERG current change (%, negative = inhibition) at 10uM” value is given as -10.3%.

In the case of `COc1ccc(C2CC(C(F)(F)F)n3nc(C(=O)Nc4ccc5c(c4)OCO5)cc3N2)cc1` (centres unmarked), the “hERG current change (%, negative = inhibition) at 10uM” value is given as 10.5%.

As for `Cc1cccc(NC(=O)CN2CCN(C(=O)C3CCCO3)CC2)c1C` (centres unmarked), the “hERG current change (%, negative = inhibition) at 10uM” value is reported as 9.91%.

As for `O=C(CSC1=NS(=O)(=O)c2ccccc2N1)c1ccccc1`, the “hERG current change (%, negative = inhibition) at 10uM” value is -8.85%.

For the compound `Cc1ccc(C)c(N2CCN(C(=O)COc3cc(=O)n(C)c4ccccc34)CC2)c1`, the “hERG current change (%, negative = inhibition) at 10uM” value is -32.3%.

On to `Cc1ccc(-c2c[n+](CC(=O)Nc3ccc(C)cc3C)c3n2CCC3)cc1.[Cl-]`, for which the “hERG current change (%, negative = inhibition) at 10uM” value was found to be -30.8%.

`O=C(NC(=S)N1CCCC1)c1cccc([N+](=O)[O-])c1`: the “hERG current change (%, negative = inhibition) at 10uM” value is on record as 19.9%.

Turning to `N#C/C(=C\c1ccco1)Sc1nc2ccccc2s1`, the “hERG current change (%, negative = inhibition) at 10uM” value was 0.525%.

For the compound `O=C(Nc1ccc(C(=O)N2CCN(c3ccccc3)CC2)cc1)C1=CSCCO1`, the “hERG current change (%, negative = inhibition) at 10uM” value worked out at -39.8%.

As to `O=C(N/N=C(\c1ccccc1)c1cccnc1)c1cccc(F)c1`, the “hERG current change (%, negative = inhibition) at 10uM” value is reported as -61.5%.

Turning to `Cc1cc(=O)[nH]c(/N=C(\N)Nc2ccc(SC(F)F)cc2)n1`, the “hERG current change (%, negative = inhibition) at 10uM” value is listed as -15.8%.

For `CCOC(=O)C1(CCc2ccccc2)CCN(Cc2cc(OC)c(OC)cc2OC)CC1`, the “hERG current change (%, negative = inhibition) at 10uM” value is -77.4%.

For the compound `COc1cccc(OC)c1C(=O)Nc1ccc(Cc2ccncc2)cc1`, the “hERG current change (%, negative = inhibition) at 10uM” value is reported as 8.86%.

As to `O=C(CCC(=O)N1CCN(c2ccc(F)cc2)CC1)c1ccc(Cl)cc1`, the “hERG current change (%, negative = inhibition) at 10uM” value was -55.8%.

As to `O=C(Nc1ccccc1F)c1ccc(CN2CCc3ccccc3C2)cc1`, the “hERG current change (%, negative = inhibition) at 10uM” value is listed as 13.7%.

Regarding `Cc1cccc2sc(N(CCCN(C)C)C(=O)c3sc4ccccc4c3Cl)nc12.Cl`, the “hERG current change (%, negative = inhibition) at 10uM” value is on record as -13.5%.

Consider `N#Cc1nc(-c2ccccc2F)oc1NCc1cccc2c1OCO2`, for which the “hERG current change (%, negative = inhibition) at 10uM” value is on record as -24.9%.

Turning to `CCc1ccc(-c2cc3c(=O)n(CC(=O)NCCN4CCCCC4C)nc(C)n3n2)cc1` (centres unmarked), the “hERG current change (%, negative = inhibition) at 10uM” value is given as -57.5%.

`Cc1cccc(OCC(=O)N(Cc2nnc(-c3ccccc3Cl)o2)C2CC2)c1`: the “hERG current change (%, negative = inhibition) at 10uM” value is -54.2%.

For the compound `CCCCCn1c(N)c(-c2nc3ccccc3s2)c2c([N+](=O)[O-])nn(CC)c(=O)c21`, the “hERG current change (%, negative = inhibition) at 10uM” value is given as 5.78%.

Consider `Cc1ccc(NCc2nnc(SCC(=O)NCc3ccco3)n2CC2CCCO2)cc1Cl` (centres unmarked), for which the “hERG current change (%, negative = inhibition) at 10uM” value is -7.7%.
